# Only some compounds are listed: those with a hit (about 1.8% of all), similar ones and a draw of the others.
# PI5P4Ka inh: blocks human PI5P4K alpha kinase activity; P48426; PI5P4Kalpha enzyme, ADP-Glo luminescence, 60 min; active compounds read low; max response, %; actives 1.2% (n = 330,000); active means max response of -50% or lower; inconclusive means between -30% and -50%; inactive means -30% or higher; further: value at the top dose of about 77 µM
# Target sequence (P48426 whole entry, looked up): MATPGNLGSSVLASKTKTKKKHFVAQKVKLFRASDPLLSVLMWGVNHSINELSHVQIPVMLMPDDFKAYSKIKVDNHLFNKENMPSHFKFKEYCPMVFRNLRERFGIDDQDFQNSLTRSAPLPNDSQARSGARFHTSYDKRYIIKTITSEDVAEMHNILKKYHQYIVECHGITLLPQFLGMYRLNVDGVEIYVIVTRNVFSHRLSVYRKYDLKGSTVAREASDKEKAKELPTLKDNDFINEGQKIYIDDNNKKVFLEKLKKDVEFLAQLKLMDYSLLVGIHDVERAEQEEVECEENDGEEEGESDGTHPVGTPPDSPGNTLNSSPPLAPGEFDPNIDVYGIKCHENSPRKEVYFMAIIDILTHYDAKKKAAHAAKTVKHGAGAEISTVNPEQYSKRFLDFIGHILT
#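 Quantitative HTS of the MLSMR library against PI5P4Kalpha with substrate. ATP added last at 5 microM final; room temperature, 60 minutes. Remaining ATP depleted, ADP converted and read as luminescence.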
# Six1-Eya2 inh: inhibitors of human Six1/Eya2 interaction. Q15475+O00167. AlphaScreen GST-Six1/His-Eya2 binding, biochemical; active compounds read low. activity change, % (concentration not given with the values). actives 0.56% (n = 360,000). AID 651725
#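 AlphaScreen luminescence read after one hour at 37 °C in darkness. Pin-transferred compounds met GST-Six1 and His-Eya2 protein (5X stock 250 nM/500 nM) plus glutathione donor and Ni-chelate acceptor beads (5X, 50 ug/mL).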
# CtBP-E1A inh: blocks the CtBP interaction with E1A; AlphaScreen GST-E1A/His-CtBP binding, 1536-well; active compounds read low; activity change, % (concentration not given with the values); actives 0.49% (n = 340,000)
#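 Protein mix (5X: 125 nM each GST-E1A, His-CtBP) was incubated with pinned compound 2 h at 37 deg C in dark, in 50 mM Tris pH 8.0 buffer with 300 mM NaCl. Glutathione donor and nickel acceptor beads followed; AlphaScreen signal read after 1 h.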
# PI4K2A block: inhibitors of human PI4K2A; purified PI4K2A, ADP-Glo luminescence, 1 h; active compounds read low; activity change, negative = inhibition, % at 76.9 µM; actives 0.13% (n = 420,000); in the data active means activity change below about -50%; inconclusive means mostly about -30% to -49%
#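 Compounds are screened against recombinant PI4K2A using PI as substrate and ATP, the latter dispensed at 300 microM. Reactions run one hour at ambient temperature before ADP-Glo detection; full inhibition defined by wells lacking enzyme.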
# Akt phos inh: Akt phosphorylation inhibition; Neuro2A IGF-stimulated pAkt S473 HTRF, 20 min; active compounds read low; activity change, % for hits at 50 µM; AID 651550; actives 0.32% (n = 360,000); in the data active means activity change below about -80%; inconclusive means mostly about -51% to -80%
#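 Neuro2A cells in DMEM with 0.5% FBS, overnight at 37 deg C, given compound at single 50 µM final, then IGF (6 nM final) for 20 min at 37 deg C. Lysed; phospho-Akt Ser473 by HTRF after 24 h, 665/615 ratio.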
# Numbers stand for hits; - = inactive; ? = inconclusive; . = no result shown. Unless noted, no stated cut-off is given here; in the data, active means activity change below about -65%; inconclusive means mostly about -30% to -63%; inactive means weaker than that.
SMILES,PI5P4Ka inh,Six1-Eya2 inh,CtBP-E1A inh,PI4K2A block,Akt phos inh
Cc1cccc(C(=O)NCC(=O)OCC(=O)N2CCN(S(=O)(=O)c3ccc(C)cc3C)CC2)c1,-,-,-,-,-
O=c1oc2ccccc2c(O)c1Sc1c(O)c2ccccc2oc1=O,-,-74,-83,-,-
O=C1NC2(CCCCO2)CO1 (configuration not stated),-,-,-,-,-
Cc1cc(C)cc(NC(=S)NCC2CCCO2)c1 (configuration not stated),-,-,-,-,-115%
CCN(c1ccc(C)cc1C)S(=O)(=O)c1nnc(NC(=O)c2ccco2)s1,-,-,-,-,-
O=C(Nc1cc(Cl)ccc1-n1cncn1)c1cncc(Br)c1,-,-,-,-,-
COc1cccc(Nc2nc(C(N)c3ccccc3Cl)cs2)n1 (configuration not stated),-,-,?,-,-
COc1cc2[nH]c(=S)nc(NCc3cccs3)c2cc1OC,-,-84,-90,-,-
CCCCC(=O)NC(c1ccc(OC)c(OC)c1)c1c(O)ccc2ccccc12 (configuration not stated),-,-,-,-,-
N#C/C(=C\c1ccc(O)c(O)c1)C(=O)Nc1cccc2ncccc12,-72,?,?,?,-
O=C(NCCc1ccccc1)C1CCC(=O)N1CCc1ccccc1 (configuration not stated),-,-,-,-,-
CCn1c(C)cc(/C=C2/SC(=S)NC2=O)c1C,-,-,-,-,-
O=C(O)C/C(=C\c1cccc(NC(=O)c2ccccc2Cl)c1)c1nc2ccccc2s1,?,-,-,-,-
O=C(Cn1cc(C(F)(F)F)ccc1=O)N/N=C/c1ccccc1O,-,?,-91,-,-
CCc1ccc(-c2nc(CS(=O)CC(=O)NCCc3ccc(C)cc3)c(C)o2)cc1 (configuration not stated),.,.,.,-,.
Cc1cccc2c(N=NC(=O)c3ccc(NS(=O)(=O)c4cccs4)cc3)c(O)[nH]c12,-77,?,-,-,-
COc1ccc(C(NC(C)=O)c2cc(Cl)c3cccnc3c2O)cc1OC (configuration not stated),-,?,?,-,-
C[C@H]1CN([C@@H](C)CO)C(=O)CCCn2nncc2CO[C@@H]1CN(C)C(=O)c1ccc(N2CCN(C)CC2)cc1,-,-,-,-,-
CN1C(=O)c2cccc3c(S(=O)(=O)NCCc4ccccc4)ccc1c23,-,-,-,-,-
O=C(Cc1n[nH]c(=O)[nH]c1=O)N/N=C/c1c(O)ccc2ccccc12,-,-87,-68,-,-
CCOC(=O)NNc1ccc2nonc2c1[N+](=O)[O-],-65,?,?,?,-
O=C(NCc1ccccc1)C(c1ccccc1F)n1c(=O)c(-c2ccccc2)nc2ccccc21 (configuration not stated),-,-,-,-,-
N#CC1=C(N)SC(N)=C(C#N)C1c1c(Cl)cccc1Cl,-65,-,-,-,-
COc1ccc(S(=O)(=O)N2CCC(C(=O)NCCc3ccccc3)CC2)cc1OC,.,-,-,-,-
Nc1ccc(CC(N)c2csc(Nc3cc(Oc4ccccc4)ncn3)n2)cc1 (configuration not stated),-,?,?,-,-
SMILES,PI5P4Ka inh,Six1-Eya2 inh,CtBP-E1A inh,PI4K2A block,Akt phos inh
O=C(CN1CCOCC1)NN=Cc1ccc([N+](=O)[O-])o1,-,-,-,.,-
Cc1ccnc(NC(=O)c2sc3ccccc3c2Cl)c1,-,-,-,-,-
CN(C)CCCN1C(=O)C(O)=C(C(=O)c2cc3ccccc3o2)C1c1ccccn1 (configuration not stated),-,-,-,-,-
CC1(C)N([O-])C(c2cccs2)=C[N+]1=O,-,-,-,-,-124%
O=C(CSc1nc2ccccc2c(=O)[nH]1)c1ccc(O)cc1O,-,-,-,-,-
Cc1cc(C)n(-c2nc3ccccc3c(=O)n2OCC#N)n1,-,-,-,-,-
CNC(=O)c1[nH]nc2c1CCc1ccccc1-2,-,-,-,-,-
O=C(Oc1ccc(Cl)c2cccnc12)N1CCOCC1,-,-,-,-,-
Cc1[nH]n(-c2ccc([N+](=O)[O-])cc2)c(=O)c1C=NCCN1CCN(C(=O)c2ccc(Br)cc2)CC1,-,-,-,-,-102%
COc1ccc2[nH]c(O)c(N=NC(=O)Cc3cccs3)c2c1,-69,-,-,-,-
O=c1[nH]c(-c2ccccn2)nc2ccccc12,-,-91.1,-89.3,?,-
O=C(Nc1ccc2nc(SCC(=O)N3CCCC3)sc2c1)c1ccccc1,.,.,.,-,.
Cc1ccc(C)c(NC(=S)/C(=C(\[O-])c2ccc(Cl)s2)[n+]2ccccc2)c1,-,-,-,-,-
COCCCNC(=O)CC(=O)N/N=C\c1ccc(SC)cc1,-,-,-,-,-
COc1ccc(C(NC(C)=O)c2ccc3cccnc3c2O)c(OC)c1 (configuration not stated),-,?,?,-,-
O=C1C(c2ccccc2)CN1Cc1ccccc1 (configuration not stated),-,-,-,-,-
Cc1ccc2oc3nc(C)c(C(=O)Nc4cccc(C(F)(F)F)c4)cc3c(=O)c2c1,-,-,-,-,-93%
COCCn1c(SCC(=O)Nc2cccc(C)c2C)nc2c(oc3ccccc32)c1=O,.,.,.,-66.3,.
Nc1c(C(=O)Nc2ccccc2F)sc2nc(Cc3ccccc3)cc(C(F)(F)F)c12,.,-,-,-,-109%
O=C(O)c1cccc(C(=O)Cc2ccccc2)c1,-,-,-,-71,-
COC(=O)Nc1nc(-c2ccccc2)c(C(=O)c2ccc(Cl)cc2)s1,-,-,-,-,-86%
O=c1oc2ccccc2c(O)c1/C=N/c1ncccn1,.,-,-,-,-
CCCn1nnc(NC(=S)NC(=O)/C=C/c2ccco2)n1,-63,-,-,-,-
COC(=O)c1cc(S(=O)(=O)NCc2ccc3c(c2)OCO3)c[nH]1,-,-,-,-,-
CCOc1cc(CNc2ccc(O)cc2)ccc1OCc1ccc(Cl)cc1,.,.,.,-55,.
Cc1cccc(OC(=O)Nc2ccc(C(=O)O)c(O)c2)c1,-54,-,-,-,-
O=C(CN1C(=O)N/C(=C\c2ccccc2OCc2ccc(C(=O)O)cc2)C1=O)Nc1ccc(F)cc1,-,-,-,-,-
Cc1nc(C)c(-c2csc(Nc3ccc(O)c(C(=O)O)c3)n2)s1,-74,-71,-,-,-
COc1ccccc1OCC#CCSc1ncccn1,-,-,.,-,-
